From the supplement of paper PMC12669032
Unmarked numbers belong to inactive results.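 How the source made its calls: active = AUC reduced over 20% with Padj below 0.05 in at least 2 of 3 replicates; inactive = otherwise.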

System: Lactobacillus gasseri
Experiment: growth AUC relative to DMSO control (median of replicates) (fraction); higher = more growth (less inhibition), active = hit call of the paper
Details: 20 µM; 24 h
Method in brief: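 Gut bacterial monocultures were grown anaerobically at 37 °C in mGAM, starting at OD600 0.05, with 20 µM compound (1% DMSO) in round-bottom 96-well plates under pierced gas-permeable seals. OD600 was read hourly for 24 h. Area under the growth curve (minimum OD set to 0) was normalised to the plate median of DMSO controls, or to row and column medians on the industrial chemical plate. The value is the median of three biological replicates grown on separate days.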

Row | Structure (SMILES) | growth AUC
1 | CC1(C)C(C=C(Cl)Cl)C1C(=O)OC(C#N)c1ccc(F)c(Oc2ccccc2)c1 (mixture of isomers) | 0.782
2 | c1ccc2c(c1)cc1ccc3cccc4ccc2c1c34 | 1.04
3 | CCc1cccc(C)c1N(C(=O)CCl)C(C)COC (stereo not given) | 1.04
4 | CO/C=C(/C(=O)OC)c1ccccc1Oc1cc(Oc2ccccc2C#N)ncn1 | 0.908
5 | O=C(NCCc1ncc(C(F)(F)F)cc1Cl)c1ccccc1C(F)(F)F | 0.999
6 | CC(=O)CC(c1ccc(Cl)cc1)c1c(O)c2ccccc2oc1=O (stereo not given) | 1.3
7 | CCOP(=S)(OCC)Oc1ccc(S(C)=O)cc1 (stereo not given) | 1.07
8 | CCOP(=O)(NC(C)C)Oc1ccc(S(C)(=O)=O)c(C)c1 (stereo not given) | 0.993
9 | Clc1cccc(C(Cl)(Cl)Cl)n1 | 0.889
10 | COP(=O)(OC)Oc1ccc(S(C)(=O)=O)c(C)c1 | 1.07
11 | Clc1ccc(C(c2ccc(Cl)cc2)C(Cl)(Cl)Cl)cc1 | 0.487
12 | O=c1oc2ccccc2c(O)c1C(CC(O)c1ccc(-c2ccc(Br)cc2)cc1)c1ccccc1 (stereo not given) | 0.801
13 | C[Si](Cn1cncn1)(c1ccc(F)cc1)c1ccc(F)cc1 | 1.04
14 | CCCCN(CC)c1c([N+](=O)[O-])cc(C(F)(F)F)cc1[N+](=O)[O-] | 1
15 | Cc1cc(Cl)ccc1OCC(=O)O | 1.05
